Results taken from PubChem BioAssay AID488909 (Broad Institute, 2010).
Entries with a potency or affinity are not part of this list. Results filed as inconclusive are left out. Values without a mark were called inactive.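 How the source made its calls: active means fluorescence drops, meaning less fungal growth, with half-maximal dose at most ten times the top valid tested dose; inconclusive means flat curve with 30 to 70% inhibition, or poor fit; inactive means the rest, including compounds that raise the signal.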

Assay: growth inhibition of azole-resistant C. albicans, dose response, CaCi-8 strain, Alamar Blue, dry powder, set 2 (AID 488909)
Details: C. albicans CaCi-8 + fluconazole, 48 h; series mostly up to 26 µM; activity change, negative = inhibition: at the top concentration

Row | SMILES | activity change, negative = inhibition [%]
1 | Clc1ccc2c(N3CCNCC3)ccnc2c1 | 8.86
2 | N#Cc1ccc(N2CCN(C(=O)c3ccc(Cl)cc3)CC2)nc1 | -19.2
3 | COCCC(=O)N1CCN(c2ccnc3cc(Cl)ccc23)CC1 | -6.82
4 | Cc1cc(N2CCN(C(=O)c3ccc(Cl)cc3)CC2)c2ccccc2n1 | -20.2
